Compounds with a hit are over-represented: about 6.7% of the library has one in this group of screens.
Bead autofluor – compound fluorescence in toxin protease inhibitor counterscreen | compound autofluorescence counterscreen, microsphere flow cytometry; stronger effect = higher value | 360,000 tested, 3.1% active | AID 624483 | fluorescence intensity (concentration not given with the values); in the data active = fluorescence intensity above about 16000
BoNT A protease – BoNT A light chain protease inhibition; 360,000 tested, 0.17% active; inhibition, % at 10 µM; multiplex microsphere protease substrate cleavage, flow cytometry; also: plate controls were buffer without enzyme for full effect and enzyme alone for no effect
GDH-TPI inh – GDH-TPI coupled enzyme inhibition counter-screen; inhibition, % at 4.8 µM; AID 588335; 360,000 tested, 1.2% active; GDH-TPI coupled enzyme counterscreen, NADH absorbance; in the data active = inhibition above about 30%;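 also: 0% = DMSO wells and 100% = wells lacking the enzyme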
BoNT-F LC inh – inhibitors of Botulinum neurotoxin F light chain protease; 360,000 tested, 0.22% active; inhibition, % at 10 µM; Multiplex microsphere protease cleavage assay, flow cytometry; in the data active = inhibition above about 35%, passing the limit was not always enough; also: plate controls were buffer without enzyme for full effect and enzyme alone for no effect
Anthrax LF prot – inhibitors of Bacillus anthracis lethal factor protease | inhibition, % at 10 µM | multiplex microsphere protease cleavage assay, LF | 360,000 tested, 0.12% active | P15917; also: plate controls were buffer without enzyme for full effect and enzyme alone for no effect
Mtb FBA inh – Mtb fructose-bisphosphate aldolase inhibition; purified M. tuberculosis FBA, fluorescence read-out; inhibition, % at 1 µM; P9WQA3; 360,000 tested, 2.3% active; in the data active = inhibition above about 27%;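 also: 0% = vehicle and 100% = reference inhibitor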
Target sequence (P9WQA3 whole entry, looked up): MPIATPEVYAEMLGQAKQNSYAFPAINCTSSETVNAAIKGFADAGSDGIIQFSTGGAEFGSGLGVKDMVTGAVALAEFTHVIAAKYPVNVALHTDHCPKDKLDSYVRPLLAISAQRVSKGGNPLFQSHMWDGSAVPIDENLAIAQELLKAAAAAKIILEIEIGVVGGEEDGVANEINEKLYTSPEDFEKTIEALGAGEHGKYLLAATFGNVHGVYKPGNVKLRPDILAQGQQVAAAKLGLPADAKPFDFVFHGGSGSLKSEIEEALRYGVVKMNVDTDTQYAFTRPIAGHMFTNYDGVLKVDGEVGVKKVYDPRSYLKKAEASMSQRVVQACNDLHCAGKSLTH
An asterisk follows results filed as active. Rule as the data show it, unless noted: active = inhibition above about 30%; inconclusive = no clear call, values can overlap the other calls; inactive = below that.

`O=C(c1cccnc1)N1CCN(S(=O)(=O)c2ccc3ccccc3c2)CC1` gave Bead autofluor 16645*, BoNT A protease 0, GDH-TPI inh 6, BoNT-F LC inh 1, Anthrax LF prot -7 and Mtb FBA inh 2.
Cc1ccc(S(=O)(=O)N/N=C/c2ccc(O)c(O)c2)cc1[N+](=O)[O-] was read as Bead autofluor 4337, BoNT A protease 0, GDH-TPI inh 33*, BoNT-F LC inh 3, Anthrax LF prot -5 and Mtb FBA inh -3.
Screening COc1cc(C(=O)NCC(=O)N/N=C/c2ccco2)cc(OC)c1OC returned Bead autofluor 4516, BoNT A protease 1, GDH-TPI inh 2, BoNT-F LC inh -6, Anthrax LF prot -3 and Mtb FBA inh -3.
Cn1c(N)c(C(=O)COC(=O)CCCN2C(=O)c3ccccc3C2=O)c(=O)n(C)c1=O was read as Bead autofluor 3426, BoNT A protease -1, GDH-TPI inh 2, BoNT-F LC inh -3, Anthrax LF prot -1 and Mtb FBA inh 3.
OC1(C#Cc2c(-c3ccsc3)oc3ccc(N4CCOCC4)cc23)CCCCC1 was read as Bead autofluor 3734, BoNT A protease -1, GDH-TPI inh 17, BoNT-F LC inh 0, Anthrax LF prot -6 and Mtb FBA inh 24.
For CCNc1nc2nc3ccc(C)cn3c(=O)c2cc1C(=O)NCC1CCCO1 (stereo not drawn) the results were Bead autofluor 4298, BoNT A protease 0, GDH-TPI inh -3, BoNT-F LC inh -5, Anthrax LF prot 2 and Mtb FBA inh active.
Screening COc1ccc2c(c1OC)C(=O)N1C2SC(C)(C)[C@H]1C(=O)NCC(C)C (stereo partly drawn) returned Bead autofluor 3122, BoNT A protease -2, GDH-TPI inh 3, BoNT-F LC inh 2, Anthrax LF prot 0 and Mtb FBA inh 152*.
Screening S=c1[nH]nc(C2CCCCC2)n1/N=C/c1cccs1 returned Bead autofluor 23451*, BoNT A protease inconclusive, GDH-TPI inh 7, BoNT-F LC inh -4, Anthrax LF prot 0 and Mtb FBA inh -2.
Screening O=c1[nH]cccc1-c1nc2ccccc2n1Cc1ccc(F)cc1 returned Bead autofluor 3511, BoNT A protease -1, GDH-TPI inh 14, BoNT-F LC inh -4, Anthrax LF prot 1 and Mtb FBA inh 173*.
`Cc1cc(C(=O)COC(=O)COc2ccc(C#N)cc2)c(C)n1C1CC1` gave Bead autofluor 7577, BoNT A protease -6, GDH-TPI inh -11, BoNT-F LC inh -7, Anthrax LF prot 0 and Mtb FBA inh 3.
Screening Nc1nnc(CC(=O)N/N=C/c2ccc(-c3ccc(Cl)cc3Cl)o2)s1 returned Bead autofluor 5092, BoNT A protease 0, GDH-TPI inh 38*, BoNT-F LC inh -7, Anthrax LF prot 0 and Mtb FBA inh 0.
Screening CCOc1ccccc1N=Nc1c(C)[nH]n(C(N)=S)c1=O returned Bead autofluor 3759, BoNT A protease 3, GDH-TPI inh 14, BoNT-F LC inh 56*, Anthrax LF prot -1 and Mtb FBA inh -8.
CC(=O)c1ccc(N2CCN(C(=O)c3ccc4[nH]c(C)c(C)c4c3)CC2)cc1 was read as Bead autofluor 3040, BoNT A protease 0, GDH-TPI inh 35*, BoNT-F LC inh -9, Anthrax LF prot -7 and Mtb FBA inh 5.
COc1ccccc1-n1c(=S)sc2c(=O)n(Cc3ccco3)c(SC)nc21 was read as Bead autofluor 8003, BoNT A protease 0, GDH-TPI inh 40*, BoNT-F LC inh 8, Anthrax LF prot -3 and Mtb FBA inh 0.
`O=c1[nH]c(=S)[nH]c2nc(-c3ccccc3)cnc12` gave Bead autofluor 5506, BoNT A protease 1, GDH-TPI inh 16, BoNT-F LC inh -6, Anthrax LF prot -1 and Mtb FBA inh 2.
`c1ccc(CCNc2cnccn2)cc1` gave Bead autofluor 2921, BoNT A protease 0, GDH-TPI inh 13, BoNT-F LC inh 15, Anthrax LF prot -9 and Mtb FBA inh active.
Screening O=c1[nH]c(Cc2ccccc2)nc2c1oc1ccccc12 returned Bead autofluor 21955*, BoNT A protease 0, GDH-TPI inh 2, BoNT-F LC inh 1, Anthrax LF prot -1 and Mtb FBA inh 1.
COc1ccc(/C=C(\NC(=O)c2ccccc2)C(=O)N/N=C/c2ccncc2)cc1 was read as Bead autofluor 10037, BoNT A protease 1, GDH-TPI inh 49*, BoNT-F LC inh 3, Anthrax LF prot -2 and Mtb FBA inh 0.
Screening Cc1cc(C(=O)OCC(=O)N2CC(C)OC(C)C2)c2ccccc2n1 (stereo not drawn) returned Bead autofluor 6017, BoNT A protease 2, GDH-TPI inh 4, BoNT-F LC inh 2, Anthrax LF prot 2 and Mtb FBA inh 1.
`CN(C)/C=C/c1[nH]c(=O)[nH]c(=O)c1[N+](=O)[O-]` gave Bead autofluor 3871, BoNT A protease 0, GDH-TPI inh 8, BoNT-F LC inh -7, Anthrax LF prot -3 and Mtb FBA inh 1.
Screening CC1(C)CC(=O)C(C=NCCN2CCN(C(=S)Nc3ccc(F)cc3)CC2)=C(O)C1 returned Bead autofluor 16455*, BoNT A protease inconclusive, GDH-TPI inh 15, BoNT-F LC inh -5, Anthrax LF prot -6 and Mtb FBA inh -3.
`CCOC(=O)C1=C(c2ccccc2)c2ccccc2OC1C(=O)OCC` (stereo not drawn) gave Bead autofluor 3838, BoNT A protease 0, GDH-TPI inh 9, BoNT-F LC inh -4, Anthrax LF prot 0 and Mtb FBA inh -1.
For Cc1cccc(NC(=O)CSc2nnc(-c3ccccc3)n2N)c1 the results were Bead autofluor 20752*, BoNT A protease inconclusive, GDH-TPI inh 4, BoNT-F LC inh 4, Anthrax LF prot 1 and Mtb FBA inh 0.
O=C(Nc1cccc(C(F)(F)F)c1)c1cccnc1N1CCOCC1 was read as Bead autofluor 2994, BoNT A protease -1, GDH-TPI inh 10, BoNT-F LC inh -7, Anthrax LF prot 1 and Mtb FBA inh 3.
CC(C)Nc1nc(NC(C)C)nc(C(N)=O)n1 was read as Bead autofluor 16247*, BoNT A protease 0, GDH-TPI inh 12, BoNT-F LC inh -4, Anthrax LF prot 0 and Mtb FBA inh 0.
For OCCCCNc1cccc2ccccc12 the results were Bead autofluor 6319, BoNT A protease 1, GDH-TPI inh 9, BoNT-F LC inh -19, Anthrax LF prot -5 and Mtb FBA inh 161*.
Cc1cc(C)nc(N2CCC(C(=O)Nc3ccc4c(c3)CCC4)CC2)n1 was read as Bead autofluor 21599*, BoNT A protease 2, GDH-TPI inh -1, BoNT-F LC inh 2, Anthrax LF prot 1 and Mtb FBA inh 2.
COc1ccc(N(CCC(=O)O)S(=O)(=O)c2ccc(C)c(C)c2)cc1 was read as Bead autofluor 4539, BoNT A protease -1, GDH-TPI inh -1, BoNT-F LC inh -7, Anthrax LF prot 4 and Mtb FBA inh 0.

Bioassay records: PubChem BioAssay, several laboratories
